Compound activity: PubChem BioAssay, The Scripps Research Institute Molecular Screening Center
A selection: hits, their analogues and other compounds. The true share with any hit is near 4.1%.
hgDAF12 agonist: H. glycines DAF-12 receptor agonists, primary screen, cell-based, luminescence, HEK293, GAL4 fusion, UAS-luciferase; HEK293 GAL4-hgDAF12 UAS-luciferase reporter, agonist luminescence; normalized to butyrate control; 370,000 tested, 1.8% active; activation, % at 6.8 µM; Nuclear hormone receptor DAF-12 (Heterodera glycines), GAL4 fusion;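 active means activation above a cutoff set at the mean of all screened compounds plus 3 SD, cut at about 10% in these data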
DAX1 inh-1: DAX1 (NR0B1) inhibitors on StAR promoter, primary screen, cell-based, luminescence, SF-1 (NR5A1), full-length DAX-1 | 370,000 tested, 1.1% active | HEK293T StAR-luciferase reporter, SF-1/DAX-1 repression relief | inhibition, % at 6.8 µM;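 active means inhibition above the mean over all tested compounds plus 3 SD, cut at about 3.6% in these data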;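 further: higher inhibition means more luminescence from relief of DAX-1 repression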
hcDAF-12 act: H. contortus DAF-12 nuclear receptor activators, primary screen, cell-based, luminescence, HEK293, lit1-tk-luc reporter | HEK293 hcDAF-12 lit1-tk-luc reporter; 0% DMSO, 100% Δ7-dafachronic acid | activation, % at 6.8 µM | 370,000 tested, 1.4% active | AID 652067, 2013;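 active means activation above the mean of all tested compounds plus 3 SD, cut at about 5.5% in these data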
DAX1 inh-2: DAX1 (NR0B1) inhibitors, primary screen, cell-based, HEK293, Gal4-DAX1, luciferase luminescence; Nuclear receptor subfamily 0 group B member 1 (Homo sapiens), P51843; HEK293 Gal4-DAX1 luciferase reporter; inhibition, % at 6.75 µM; 340,000 tested, 0.99% active; AID 504766, 2011;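 active means inhibition above the mean over all tested compounds plus 3 SD, cut at about 4.2% in these data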;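 further: inhibition shows as a rise in luminescence from relieved DAX1 repression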
ssDAF-12 act: S. stercoralis DAF-12 nuclear receptor activators, primary screen, cell-based, luminescence, HEK293, GRIP1 co-expression, lit1-tk-luc; Nuclear hormone receptor DAF-12 (Strongyloides stercoralis); HEK293 ssDAF-12/GRIP1 lit1-tk-luc reporter; % of 3 µM dafachronic acid response; activation, % at 6.8 µM; 370,000 tested, 1% active;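 active means activation above the mean over all tested compounds plus 3 SD, cut at about 0.9% in these data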
LXR ag: LXR agonists, Gal4 luciferase reporter, confirmation, counter-screen for hcDAF-12 agonist project, cell-based, luminescence, HEK293, H. contortus campaign; activation, % at 6.8 µM; shares compounds with hcDAF-12 act; 3,400 tested, under 10 active; HEK293 Gal4-LXR tk-luc reporter, 24 h; normalized: DMSO 0%, positive control 100%;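 active means mean percent activation of the reporter above a cutoff set as the average over tested compounds plus their standard deviation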
Target sequence (P55055 whole entry, looked up, the tested form may be a part): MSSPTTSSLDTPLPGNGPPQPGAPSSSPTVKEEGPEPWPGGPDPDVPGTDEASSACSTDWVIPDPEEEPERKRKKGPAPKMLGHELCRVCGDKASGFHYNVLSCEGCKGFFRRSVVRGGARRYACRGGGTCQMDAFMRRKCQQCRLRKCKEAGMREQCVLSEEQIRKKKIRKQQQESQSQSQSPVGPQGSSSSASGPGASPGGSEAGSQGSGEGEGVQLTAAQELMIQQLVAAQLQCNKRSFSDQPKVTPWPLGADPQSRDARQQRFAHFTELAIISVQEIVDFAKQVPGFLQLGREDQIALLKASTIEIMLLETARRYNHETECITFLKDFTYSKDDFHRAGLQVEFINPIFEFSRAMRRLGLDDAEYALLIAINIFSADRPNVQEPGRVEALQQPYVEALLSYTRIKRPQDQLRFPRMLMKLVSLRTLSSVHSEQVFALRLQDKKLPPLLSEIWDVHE
hcDAF12 ag: H. contortus DAF-12 receptor agonists, confirmation, cell-based, luminescence, HEK293, lit1-tk-luc, triplicate; shares compounds with hcDAF-12 act; HEK293 hcDAF-12 lit1-tk-luc reporter; % of Δ7-dafachronic acid response; activation, % at 6.8 µM; 3,400 tested, 61% active; AID 743032, 2013;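 active means mean activation across triplicate tests above the threshold derived from the earlier primary screen, cut at about 5.5% in these data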
Of the large screens only hits and unclear results are named; the others gave an inactive call (follow-up assays come after a bar, where shown).

CN(C)c1ccc(NC(=O)CCN2C(=O)c3cccc([N+](=O)[O-])c3C2=O)cc1	hcDAF-12 act 7.0 | LXR ag inactive | hcDAF12 ag inactive
Cc1cccc(C(=O)NNC(=O)c2cccc(C)c2)c1	none
CCCCOC(=O)Nc1ccc(N(C)C)cc1	hgDAF12 agonist 11.3, DAX1 inh-1 4.4, hcDAF-12 act 7.2 | LXR ag inactive | hcDAF12 ag 5.8
CCOc1ncccc1-c1nc(-c2cccs2)no1	hcDAF-12 act 9.8 | LXR ag inactive | hcDAF12 ag 9.2
COc1cc2ccccc2cc1C(=O)Nc1cccnc1	none
Cc1ccc(NC(=O)C2Oc3ccccc3OC2C)cc1 (stereo unspecified)	hcDAF-12 act 9.1 | LXR ag inactive | hcDAF12 ag 6.9
CCN1CCc2nc(NC(=O)c3ccccc3)sc2C1	DAX1 inh-1 4.0, hcDAF-12 act 8.9 | LXR ag inactive | hcDAF12 ag 6.8
Cc1c(C(=N)C(C#N)C#N)c(=N)oc2c1ccc1ccccc12	hcDAF-12 act 8.2 | LXR ag inactive | hcDAF12 ag 8.1
CCOC(=O)[C@@]12CCC3=C1N(CCC3)C(=O)[C@H](CC(=O)NCCCN1CCCC1=O)C2	none (no result: DAX1 inh-2)
OC(c1ccccc1)(c1ccccc1)C1CCN(CCCOc2ccccn2)CC1	none (no result: DAX1 inh-2)
Cc1c(C)n2c(SCC(=O)N3CCCCC3)nnc2[nH]c1=O	none
CCOC(=O)C(C)(C)Sc1nc2c(cnn2-c2ccc(C)cc2)c(=O)[nH]1	hcDAF-12 act 8.8 | LXR ag inactive | hcDAF12 ag inactive
CN1CCCCC(NC(=O)c2ccc(Cl)cc2Cl)C1=O (stereo unspecified)	none (no result: DAX1 inh-2)
O=C(NC(=S)Nc1cc([N+](=O)[O-])ccc1Cl)c1ccccc1	hcDAF-12 act 6.6 | LXR ag inactive | hcDAF12 ag 6.0
Cc1[nH]c2ccccc2c1/C=N/Nc1nc(Nc2ccc(F)cc2)nc(N2CCOCC2)n1	hcDAF-12 act 6.8 | LXR ag inactive | hcDAF12 ag inactive
CN(Cc1ccccc1Br)C(=O)CN1C(=O)NC2(CCCCCC2)C1=O	none
Cc1cccn2c(=O)c3cc(C(=O)N4CCN(Cc5ccccc5)CC4)sc3nc12	none
O=C(OC12CCCN(C1)/C(=C/c1ccc(Cl)cc1)C2)c1cccc(F)c1 (stereo unspecified)	none (no result: DAX1 inh-2)
C=CCOC(=O)N[C@H](c1ccc2ccccc2c1)[C@H](C)/C=C/CC(=O)OC	none (no result: DAX1 inh-2)
Cc1c(CC(=O)N[C@H](C(=O)O)C(C)C)c(=O)oc2cc3c(cc12)CCC(C)(C)O3	hcDAF-12 act 6.9 | LXR ag inactive | hcDAF12 ag 6.6
C[C@H]1[C@@H](N(C)Cc2cccs2)CC[C@@]23CCCN2C(=O)CCC[C@@H]13	none (no result: DAX1 inh-1, DAX1 inh-2)
O=C(NC(=S)Nc1nc2c(s1)CCCC2)c1ccccc1	hgDAF12 agonist 11.1, hcDAF-12 act 11.7, ssDAF-12 act 1.0 | LXR ag inactive | hcDAF12 ag 16.2
COC(=O)C1CN(Cc2cn(Cc3ccc(F)cc3)nn2)CCS(=O)(=O)N1Cc1ccc(F)cc1 (stereo unspecified)	none (no result: DAX1 inh-2)
Cc1nc(NC(=O)C2CC2)sc1C(=O)N1CCCCC1	none
CC1=NC2=CC=CC3=NC(C(Cl)(Cl)Cl)=NC(=N1)N23	none (no result: DAX1 inh-2)
